This is a sample that favours compounds with a hit; in the whole collection about 14% have one here.
USP17 inh = inhibitors of human USP17 deubiquitinase; AID 1645855, 2021; purified USP17, Ub-rhodamine cleavage fluorescence, 3 h; inhibition, % at 50 µM; Ubiquitin carboxyl-terminal hydrolase 17-like protein 5 (Homo sapiens), A8MUK1; actives 6.5% (n = 47,000)
USP10 inh = inhibitors of human USP10 deubiquitinase; inhibition, % at 20 µM; AID 1645856, 2021; Ubiquitin carboxyl-terminal hydrolase 10 (Homo sapiens), Q14694; purified USP10, Ub-rhodamine fluorescence, 60 min; actives 1.1% (n = 47,000)
Target sequence (Q14694 whole entry, looked up): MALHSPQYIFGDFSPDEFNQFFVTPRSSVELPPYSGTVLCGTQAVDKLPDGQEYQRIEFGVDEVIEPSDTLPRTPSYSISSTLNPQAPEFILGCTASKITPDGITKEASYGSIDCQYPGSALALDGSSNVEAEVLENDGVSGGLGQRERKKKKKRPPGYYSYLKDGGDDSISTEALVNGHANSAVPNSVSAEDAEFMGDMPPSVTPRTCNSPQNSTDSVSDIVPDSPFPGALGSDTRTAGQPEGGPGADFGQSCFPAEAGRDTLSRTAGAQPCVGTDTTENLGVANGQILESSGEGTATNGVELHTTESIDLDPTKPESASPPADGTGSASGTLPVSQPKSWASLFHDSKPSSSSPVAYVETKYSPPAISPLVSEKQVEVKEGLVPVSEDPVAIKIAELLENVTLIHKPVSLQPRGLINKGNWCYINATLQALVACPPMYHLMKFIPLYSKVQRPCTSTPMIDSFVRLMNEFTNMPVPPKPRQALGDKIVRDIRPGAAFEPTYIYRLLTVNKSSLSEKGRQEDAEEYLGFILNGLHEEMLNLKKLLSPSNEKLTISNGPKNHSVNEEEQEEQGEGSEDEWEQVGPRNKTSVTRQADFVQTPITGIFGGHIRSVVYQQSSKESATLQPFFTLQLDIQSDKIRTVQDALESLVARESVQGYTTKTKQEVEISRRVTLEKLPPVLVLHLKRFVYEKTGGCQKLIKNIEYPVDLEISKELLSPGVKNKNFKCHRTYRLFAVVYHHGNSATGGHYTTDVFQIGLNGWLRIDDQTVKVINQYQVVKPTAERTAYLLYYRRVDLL
USP8 block = inhibitors of human USP8 deubiquitinase. Ubiquitin carboxyl-terminal hydrolase 8 (Homo sapiens), P40818. inhibition, % at 20 µM. actives 4.2% (n = 47,000). AID 1645853, 2021. purified USP8, Ub-rhodamine cleavage fluorescence, 30 min
USP30 block = inhibitors of human USP30 deubiquitinase. Ubiquitin carboxyl-terminal hydrolase 30 (Homo sapiens), Q70CQ3. purified USP30, Ub-rhodamine cleavage fluorescence. inhibition, % at 25 µM. actives 5.3% (n = 47,000). AID 1645860, 2021
USP28 block = inhibitors of human USP28 deubiquitinase; Ubiquitin carboxyl-terminal hydrolase 28 (Homo sapiens), Q96RU2; purified USP28, Ub-rhodamine cleavage fluorescence, 30 min; inhibition, % at 25 µM; actives 3% (n = 47,000)
Numbers without * were called inactive; i = inactive; . = no result shown. No stated cut-off is given here; in the data, active means inhibition above about 30%; inactive means the rest.

SMILES	USP17 inh	USP10 inh	USP8 block	USP30 block	USP28 block
Cc1ccc(-c2cn3ccsc3n2)cc1	-21	0	-22	-3	-1
O=C(c1ccccc1)N1CC[C@@H]2[C@H](C1)CN2C(=O)c1ccc(O)cc1	10	1	-5	13	4
CCC(=O)Nc1cc(=O)[nH]c2nc(-c3ccc(OC)cc3)nn12	7	1	15	-106	5
COc1ccc(OC)c(CN2CCC([C@@H]3C[C@H](C(F)(F)F)n4ncnc4N3)CC2)c1	-1	-3	-43	-3	-17
O=[N+]([O-])c1ccc(Cc2nnc(-c3ccccc3Cl)o2)cc1	35*	4	-8	1	48*
COc1ccccc1N(CC(=O)NCc1ccc(F)cc1)C(=O)CCC(=O)Nc1ccccn1	3	0	-3	35*	7
CCOC(=O)N1CCN(c2cc(C(C)C)nc3nc(-c4cccnc4)nn23)CC1	25	1	1	33*	-1
O=C(COc1ccc(F)cc1)Nc1onc2c1CCCC2	1	-2	6	10	9
c1cc(-c2noc(C3CCCO3)n2)ccc1-c1csc(C2CC2)n1 (centres undefined)	3	2	5	-27	40*
CCCCc1nc2sc3c(SCC(=O)Nc4cccc(C)c4)ncnc3c2c2c1CCC2	64*	-2	-1	-12	4
COc1ccc2c(c1)CC(NS(=O)(=O)c1ccc(NC(C)=O)cc1)CO2 (centres undefined)	-9	4	-7	-21	0
Cc1ccc(C(=O)c2cn(CC(=O)Nc3ccc(Cl)cc3)c3ccc(F)cc3c2=O)cc1	-26	15	60*	-219	-60
CCc1cc2c(NCc3ccc(F)cc3)ncnc2s1	32*	2	18	27	13
O=C1NCC2(CCC(C(=O)N3CCCC(O)C3)CC2)Oc2ccccc21 (centres undefined)	18	2	1	24	12
Cc1ccc(OCCNC(=O)c2cc(=O)[nH]c3ccccc23)cc1	43*	3	0	-2	2
COc1cc(=O)c(C(=O)Nc2ccc(C#N)cc2)nn1-c1cccc(F)c1	64*	9	62*	0	43*
CC(C)Cc1nc2sc3c(SCCc4ccccc4)ncnc3c2c2c1COC(C)(C)C2	9	0	23	16	4
CC(=O)Nc1ccc(SCc2nnc(-c3ccccc3)o2)cc1	-7	2	1	-2	45*
O=C(/C=C/c1ccc(OCc2ccccc2)cc1)N1CCN(Cc2ccccc2)CC1	0	6	-9	10	3
Cc1cccc(NC(=O)c2ccc(CNC(=O)c3ccccc3)o2)c1C	-1	-3	-45	10	7
Cc1ccc(CN2CCC3(COCc4c(C)nc(N5CCOCC5)nc43)C2)cc1 (centres undefined)	3	1	14	19	24
COc1ccc(-c2cnc3nc(N4CCN(c5ccccc5)CC4)nn3c2N)cc1	19	6	16	28	5
Cc1ccc(-n2c(-c3ccccc3)cn3c4c(=O)[nH]c(=O)n(C)c4nc23)cc1Cl	52*	8	-7	34*	16
CCCNC(=O)c1oc2ccc3c(c2c1C)C(=O)CC1(CCCC1)O3	20	6	10	39*	15
COc1ccc(CC(=O)N2CCc3cc(-c4noc(C)n4)ccc32)cc1	12	1	4	6	33*
SMILES	USP17 inh	USP10 inh	USP8 block	USP30 block	USP28 block
O=C(CCc1cccnc1)N1CCCC2(CCCN2Cc2ccccc2F)C1 (centres undefined)	-20	-6	-65	-3	-4
COc1cccc(C(=O)Nc2nc(-c3nnn(-c4ccc(C)c(F)c4)c3C)ns2)c1	61*	48*	56*	95*	64*
O=C(Nc1ccc2c(c1)OCO2)C1[C@@H]2C(=O)N(c3ccccc3)C(=O)[C@@H]2[C@H]2c3ccccc3C=CN12 (some centres undefined)	12	-5	49*	-255	-20
CC(C)CNC(=O)c1cc(=O)[nH]c2ccc(S(=O)(=O)Nc3ccc(F)cc3)cc12	36*	2	4	25	7
Cc1ccc(NC(=O)CN2c3ccccc3S(=O)(=O)c3ccccc32)c(C)c1	-1	-1	0	0	0
Cc1ccc2oc(C(=O)NCC(c3ccco3)N3CCOCC3)cc(=O)c2c1 (centres undefined)	-13	-1	-1	-24	2
CN1CCCC(OC(=O)c2cc(Cl)cc(Cl)c2)C1 (centres undefined)	.	4	32*	33*	23
Cc1sc(NC(=O)CN2CCc3ccccc3C2)nc1-c1ccc2c(c1)CCN2C(=O)c1cccc(F)c1	21	-7	51*	-65	-25
O=C(c1ccc2c(c1)N(Cc1ccccc1F)C(=O)c1ccccc1S2(=O)=O)N1CCN(C(=O)c2ccco2)CC1	38*	3	13	29	6
Cc1ccccc1Nc1nccc(C2CCCN(C(=O)C3CCCC3)C2)n1 (centres undefined)	-1	0	11	15	5
CCn1c(CCNC(=O)c2ccc(Cl)cc2)nc2cccnc21	-101	-7	-30	-392	-65
Cc1cccc(NC(=O)Nc2ccc(C)n(CC(=O)Nc3ccccc3)c2=O)c1	61*	13	21	41*	40*
Cc1ccc(C)c(C(=O)CSc2nnc(C)n2Cc2ccccc2)c1	-11	1	0	5	-4
CCOc1ccc(C(=O)CCC(=O)Nc2cccc(S(=O)(=O)Nc3cccc(Cl)c3)c2)cc1	32*	33*	0	-47	-3
Cc1ccc(S(=O)(=O)Nc2c(O)c3ccccc3oc2=O)cc1C	3	1	19	18	0
CC(C)CCn1c(=O)c2ccccc2n2c(CCC(=O)NCCN3CCCC3)nnc12	-13	-3	-12	-55	-4
Cc1ccccc1CC(=O)NCC(=O)Nc1nc2ccccc2[nH]1	44*	2	7	32*	27
COc1ccc(-c2cc3nc([C@H](C)NC(=O)COc4ccccc4F)nn3cn2)cc1	38*	18	17	47*	12
O=C(CN1C(=O)NC(Cc2ccccc2)(c2ccccc2)C1=O)NCC(F)(F)F (centres undefined)	-16	-1	-2	-2	-9
O=S(=O)(c1cccc2cccnc12)N(CCc1ccccc1)C1CCN(CCc2ccc(Cl)cc2)CC1	-43	-2	-42	i	-231
COc1ccc(Cl)cc1-c1nc(-c2ccc(=O)[nH]c2)no1	-39	-5	-63	-164	-38
O=C1C[C@@H](O)[C@H](O)[C@@]23O[C@@]12C1(Oc2cccc4cccc(c24)O1)[C@@H]1O[C@@H]1[C@@H]3O	81*	-5	-11	4	46*
CC1=CC(=O)CC(C)(C)[C@@]1(O)/C=C/C(C)=C\C(=O)O	-23	-6	-6	-5	-4
Fc1ccc(Nc2nc(-c3ccccn3)nc3ccccc23)cc1	39*	4	-223	31*	10
Cc1cccc(NS(=O)(=O)c2ccc3[nH]c(=O)cc(C(=O)O)c3c2)c1	-28	2	-60	-32	18
O=C(Nc1ccccc1N1CCOCC1)Nc1cccc2ccccc12	19	2	27	-6	-10
